Where “and” joins values, the source holds several entries; their conditions need not be identical. Identical values can stand only once. Inconclusive results are not listed. Where a structure was tested more than once in an assay, its records may differ in their call. Calls of active or inactive are those of the source. Rule for the calls, unless noted: active = hit-call score of the fitted dose curve at least 0.9, where 1 is the maximum; inconclusive = response in the unintended direction; inactive = score below 0.9.
What was measured:
[1] = read-out: sulfotransferase 2A1 (SULT2A1), SULT2A1 (gene 6822); assay: LTEA_HepaRG_SULT2A1: Life Technologies and Expression Analysis (LTEA) Assay for sulfotransferase 2A1 (SULT2A1) using HepaRG (AID 2283531; active = hit-call score of the fitted dose curve at least 0.9, where 1 is the maximum; inactive = score below 0.9); conditions: mRNA level, 48 h; actives raise or lower the signal
Procedure, shortened: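 Expression change of SULT2A1, by qRT-PCR with three housekeeping-gene normalization, was scored bidirectionally versus DMSO. Cells: differentiated HepaRG, dosed in duplicate for 48 h across 8 points, highest 100 µM, half-log dilution, 0.5% DMSO.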

[2] = read-out: Transforming Growth Factor (TGFA), TGFA (gene 7039); assay: LTEA_HepaRG_TGFA: Life Technologies and Expression Analysis (LTEA) Assay for Transforming Growth Factor (TGFA) using HepaRG (AID 2283532; active = hit-call score of the fitted dose curve at least 0.9, where 1 is the maximum; inactive = score below 0.9); conditions: mRNA level, 48 h; actives raise or lower the signal
Procedure, shortened: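 HepaRG (human liver line), 48 h exposure, 8 conc. half-log down from 100 uM, 0.5% DMSO vehicle, duplicates; serum-free induction medium. TGFA mRNA by TaqMan qRT-PCR, ACTB/GAPDH/POLR2A normalization; gain/loss fit vs DMSO.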

[3] = read-out: Transforming Growth Factor (TGFB1), TGFB1 (gene 7040); assay: LTEA_HepaRG_TGFB1: Life Technologies and Expression Analysis (LTEA) Assay for Transforming Growth Factor (TGFB1) Transporter using HepaRG (AID 2283533; active = hit-call score of the fitted dose curve at least 0.9, where 1 is the maximum; inactive = score below 0.9); conditions: mRNA level, 48 h; actives raise or lower the signal
Procedure, shortened: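 TGFB1 transcript measured by qRT-PCR with normalisation to three housekeeping genes (ACTB, GAPDH, POLR2A); human HepaRG line treated in duplicate for 48 hr with an 8-point series topping at 100 uM, 0.5% DMSO vehicle, bidirectionally fitted.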

TIMP1, TIMP1 (gene 7076) = assay: LTEA_HepaRG_TIMP1: Life Technologies and Expression Analysis (LTEA) Assay for TIMP1 using HepaRG (AID 2283534; active = hit-call score of the fitted dose curve at least 0.9, where 1 is the maximum; inactive = score below 0.9); conditions: mRNA level, 48 h; actives raise or lower the signal
Procedure, shortened: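 Bidirectional change in TIMP1 transcript versus 0.5% DMSO, measured by TaqMan qRT-PCR with three housekeeping genes for normalization. HepaRG human liver cells dosed 48 h in duplicate, top concentration 100 uM with half-log dilutions.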

[4] = read-out: Thyroid Hormone Responsive (THRSP), THRSP (gene 7069); assay: LTEA_HepaRG_THRSP: Life Technologies and Expression Analysis (LTEA) Assay for Thyroid Hormone Responsive (THRSP) using HepaRG (AID 2283536; active = hit-call score of the fitted dose curve at least 0.9, where 1 is the maximum; inactive = score below 0.9); conditions: mRNA level, 48 h; actives raise or lower the signal
Procedure, shortened: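 mRNA induction or loss relative to 0.5% DMSO vehicle was fitted bidirectionally across an eight-point curve whose highest exposure was 100 uM. Human HepaRG liver cells received chemicals in duplicate over 48 h before RNA extraction.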

[5] = read-out: Cellular tumor antigen p53 (Homo sapiens) (UniProt P04637); assay: LTEA_HepaRG_TP53: Life Technologies and Expression Analysis (LTEA) Assay for Tumor Protein P53 (TP53) using HepaRG (AID 2283537; active = hit-call score of the fitted dose curve at least 0.9, where 1 is the maximum; inactive = score below 0.9); conditions: mRNA level, 48 h; actives raise or lower the signal
Procedure, shortened: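 Read-out is TP53 transcript level by microfluidic qRT-PCR, normalised to three housekeeping genes and fitted bidirectionally against DMSO. Human HepaRG cells received compounds for 48 h, highest concentration 100 uM.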

[6] = read-out: UDP glucuronosyltransferase (UGT1A1), UGT1A1 (gene 54658); assay: LTEA_HepaRG_UGT1A1: Life Technologies and Expression Analysis (LTEA) Assay for UDP glucuronosyltransferase (UGT1A1) using HepaRG (AID 2283538; active = hit-call score of the fitted dose curve at least 0.9, where 1 is the maximum; inactive = score below 0.9); conditions: mRNA level, 48 h; actives raise or lower the signal
Procedure, shortened: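 HepaRG cells, 0.5% DMSO vehicle, 48 h exposure in serum-free induction medium to 8-point half-log series topping at 100 uM, in duplicate. UGT1A1 mRNA by Fluidigm qRT-PCR, normalized to ACTB/GAPDH/POLR2A; bidirectional fit versus DMSO.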

[7] = read-out: UDP glucuronosyltransferase (UGT1A6), UGT1A6 (gene 54578); assay: LTEA_HepaRG_UGT1A6: Life Technologies and Expression Analysis (LTEA) Assay for UDP glucuronosyltransferase (UGT1A6) using HepaRG (AID 2283539; active = hit-call score of the fitted dose curve at least 0.9, where 1 is the maximum; inactive = score below 0.9); conditions: mRNA level, 48 h; actives raise or lower the signal
Procedure, shortened: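 Expression was quantified by TaqMan qRT-PCR on Fluidigm arrays with ACTB/GAPDH/POLR2A normalization and bidirectional fitting against 0.5% DMSO. HepaRG cells (~100,000/well) were treated in duplicate for 48 h at eight half-log concentrations up to 100 uM in serum-free induction medium.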

[8] = read-out: X-box binding protein 1 (XBP1), XBP1 (gene 7494); assay: LTEA_HepaRG_XBP1: Life Technologies and Expression Analysis (LTEA) Assay for X-box binding protein 1 (XBP1) using HepaRG (AID 2283540; active = hit-call score of the fitted dose curve at least 0.9, where 1 is the maximum; inactive = score below 0.9); conditions: mRNA level, 48 h; actives raise or lower the signal
Procedure, shortened: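 XBP1 transcript by qRT-PCR (housekeeping-normalized: ACTB, GAPDH, POLR2A) after 48 h chemical treatment of HepaRG cells, 8-point half-log series topping at 100 uM, vehicle 0.5% DMSO. Gain and loss of signal fitted relative to DMSO.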

[9] = LTEA_HepaRG_LDH_cytotoxicity: Cytotoxicity Assessment in the Life Technologies and Expression Analysis (LTEA) Assay (AID 2283563);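 for AC50: LDH activity released into spent culture medium as a marker of cell death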
Procedure, shortened: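 LDH release into culture medium read after 48 h chemical treatment of HepaRG cells. Duplicate wells, eight-point half-log series topping at 100 uM, 0.5% DMSO vehicle and baseline.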

[10] = TOX21_p53_BLA_p2_viability: Viability Assessment in the Tox21 HCT-116 p53 Agonism Beta-lactamase Assay, Phase 2 (AID 2283591);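 note: compound exposure lasted 16 h at 37 °C; actives lower the ATP signal meaning cytotoxicity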
Procedure, shortened: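 Cytotoxicity readout: CellTiter-Glo ATP luminescence, 30 min at room temperature, after the beta-lactamase read. Cells were HCT116 exposed 16 h at 37C to compounds pin-transferred at 217-fold dilution from DMSO stocks.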

[11] = biological target: Cellular tumor antigen p53 (Homo sapiens) (UniProt P04637); assay: TOX21_p53_BLA_p2_ratio: Tox21 HCT-116 p53 Agonism Beta-lactamase Assay, Ratio, Phase 2 (AID 2283592)
Procedure, shortened: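 Gain-of-signal p53 agonism was scored from the beta-lactamase FRET ratio (460/530 nm, 405 nm excitation) in HCT116 cells treated 16 h at 37C, 5% CO2, with DMSO serving as negative control and baseline.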

[12] = TOX21_p53_BLA_p3_viability: Viability Assessment in the Tox21 HCT-116 p53 Agonism Beta-lactamase Assay, Phase 3 (AID 2283593);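 note: cells exposed to compound for 16 h before reading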
Procedure, shortened: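 Cellular ATP was quantified by CellTiter-Glo luminescence, read after 30 min at room temperature. Beforehand, HCT116 cells (4000/well) received compound 5 h post-seeding, 217-fold diluted from DMSO, then incubated 16 h at 37C.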

[13] = TOX21_p53_BLA_p4_viability: Viability Assessment in the Tox21 HCT-116 p53 Agonism Beta-lactamase Assay, Phase 4 (AID 2283597);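 note: hits lower the luminescence signal meaning cytotoxicity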
Procedure, shortened: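 Following a 16 h exposure at 37C, the treated HCT116 wells were first read for the FRET ratio. They were then lysed with CellTiter-Glo, and ATP luminescence was recorded after 30 min at room temperature.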

[14] = biological target: Cellular tumor antigen p53 (Homo sapiens) (UniProt P04637); assay: TOX21_p53_BLA_p5_ratio: Tox21 HCT-116 p53 Agonism Beta-lactamase Assay, Ratio, Phase 5 (AID 2283599)
Procedure, shortened: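 Beta-lactamase reporter ratio (blue 460 nm over green 530 nm, 405 nm excitation) after 2 h CCF4-AM loading, in HCT-116 cells exposed 16 h at 37 C to compounds pinned at 217-fold dilution. Increases relative to DMSO baseline scored.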

[15] = biological target: Cellular tumor antigen p53 (Homo sapiens) (UniProt P04637); assay: TOX21_p53_BLA_p3_ratio: Tox21 HCT-116 p53 Agonism Beta-lactamase Assay, Ratio, Phase 3 (AID 2283596)
Procedure, shortened: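 HCT116 p53-bla cells (4000/well) given compound in DMSO (217-fold dilution) after 5 h, incubated 16 h at 37C. CCF4-AM substrate 2 h at room temperature; 460/530 nm emission ratio, gain fitted against DMSO.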

[16] = biological target: Cellular tumor antigen p53 (Homo sapiens) (UniProt P04637); assay: TOX21_p53_BLA_p4_ratio: Tox21 HCT-116 p53 Agonism Beta-lactamase Assay, Ratio, Phase 4 (AID 2283601)
Procedure, shortened: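 Signal is the blue/green (460nm/530nm) ratio of cleaved versus uncleaved CCF4-AM substrate, read after 2 h substrate loading. Cells were HCT116 carrying the p53-responsive beta-lactamase reporter, dosed 16 h at 37C, 5% CO2; CellTiter-Glo measured in parallel.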

[17] = TOX21_p53_BLA_p5_viability: Viability Assessment in the Tox21 HCT-116 p53 Agonism Beta-lactamase Assay, Phase 5 (AID 2283600)
Procedure, shortened: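 After the 460/530 nm beta-lactamase measurement, the wells received an ATP-detection luciferase reagent; signal was read 30 min later at RT. Compound treatment lasted 16 h on cells pre-incubated 5 h post-seeding.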

[18] = ATG_XTT_Cytotoxicity: Cytotoxicity Assessment in the Attagene TRANS-FACTORIAL HepG2 Assay (AID 2283584)
Procedure, shortened: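 Viability endpoint from XTT after 24 h chemical exposure of reporter-transfected human HepG2 liver cells; signal loss fitted relative to DMSO negative control.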

Measured: AC50

Sequence of Cellular tumor antigen p53 (Homo sapiens) (P04637 whole entry, looked up): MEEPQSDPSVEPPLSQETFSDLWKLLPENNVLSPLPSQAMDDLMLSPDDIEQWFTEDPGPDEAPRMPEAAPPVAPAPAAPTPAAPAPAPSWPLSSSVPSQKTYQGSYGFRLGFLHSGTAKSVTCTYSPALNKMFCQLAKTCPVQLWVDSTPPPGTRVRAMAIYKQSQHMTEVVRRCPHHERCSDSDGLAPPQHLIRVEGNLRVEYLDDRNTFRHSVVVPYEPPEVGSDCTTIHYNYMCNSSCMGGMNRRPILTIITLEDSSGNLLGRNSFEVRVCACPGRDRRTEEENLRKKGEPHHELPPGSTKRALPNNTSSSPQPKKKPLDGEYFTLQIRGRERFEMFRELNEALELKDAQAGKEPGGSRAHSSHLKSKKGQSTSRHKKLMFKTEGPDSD

CCCCc1ccc2c(n1)[C@@H](c1ccc(OC)cc1C[C@H](C)C(=O)O)[C@H](C(=O)O)[C@H]2c1ccc2c(c1)OCO2
not listed: [15] | [16] | [17] | [18]
inactive: all other assays above

CCCCCCCCCCCCCCCC
not listed: [5] | [13] | [14] | [16] | [17] | [18]
inactive: all other assays above

C[Si]1(C)O[Si](C)(C)O[Si](C)(C)O[Si](C)(C)O1
not listed: [13] | [15] | [17] | [18]
inactive: all other assays above

CCc1c(C(=O)NN2CCCCC2)nn(-c2ccc(Cl)cc2Cl)c1-c1ccc(Br)cc1
inactive: [4] | [11] | [15] | [14] | [17] | [16]
active: [1] 37.4 µM | [2] 55.3 µM | [3] 13.2 µM | TIMP1, TIMP1 (gene 7076) 86.5 µM | [6] 58.1 µM | [7] 73.6 µM | [8] 74.9 µM | [9] 61.6 µM | [10] 5.6 µM | [12] 9.14 µM | [13] 2.1 µM

CC(=O)OC/C=C(\C)CCC=C(C)C
not listed: [5] | [12]
inactive: all other assays above

Cc1cccc([N+](=O)[O-])c1C
not listed: [5] | [16] | [18]
inactive: all other assays above

CC(=O)Oc1ccccc1C(=O)O
not listed: [4] | [18]
inactive: all other assays above

Cc1ccc2ncccc2c1
not listed: [5] | [10] | [12]
inactive: all other assays above

Cc1c(C(=O)O)c(O)cc2c1C(=O)c1c(O)c([C@@H]3O[C@H](CO)[C@@H](O)[C@H](O)[C@H]3O)c(O)c(O)c1C2=O
not listed: [9]
inactive: all other assays above

Cc1oc(-c2ccccc2)nc1CCOc1cccc2c1ccn2CCC(=O)O
active: [1] 90.5 µM | [2] 50 µM | [3] 16.9 µM | [4] 79.1 µM | [6] 90.9 µM | [7] 79.8 µM | [9] 81.4 µM | [11] 68.6 µM
not listed: [5] | [18]
inactive: all other assays above

O=[N+]([O-])C(CO)(CO)CO
not listed: [15] | [18]
inactive: all other assays above

Cc1ccc(C)c(O)c1C
not listed: [5] | [7] | [10] | [17] | [18]
inactive: all other assays above

Clc1cc(Cl)c(Cl)cc1Cl
not listed: [5] | [11]
inactive: all other assays above

CCCCCCCCCCCCCO
not listed: [5] | [10]
inactive: all other assays above

CCCCCCCCCCCC(=O)OC
not listed: [5] | [13]
inactive: all other assays above

COc1cc(S(=O)(=O)O)c(C)cc1N=Nc1c(O)ccc2cc(S(=O)(=O)O)ccc12
not listed: [5] | [9] | [10] | [12] | [17]
inactive: all other assays above

COc1ccc(C)cc1N
not listed: [5] | [10] | [12] | [17]
inactive: all other assays above

COc1cc(/C=C/C(=O)CC(=O)/C=C/c2ccc(O)c(OC)c2)ccc1O
active: [10] 82.2 µM and 34.1 µM | [11] 2.06 µM and 36 µM and 6.79 µM | [12] 57.5 µM and 19.8 µM | [15] 13.6 µM and 35.3 µM and 6.9 µM | [13] 88.4 µM and 23 µM | [14] 14 µM and 39.4 µM and 7.67 µM | [17] 80.7 µM and 22.5 µM | [16] 14 µM and 36.5 µM and 7.12 µM
inactive: [18] | [10] | [12] | [13]
